{"source": "PubChem BioAssay (NCI)", "note": "Compounds without any hit were thinned out: in the full panel of roughly 83,000, 20% have a hit.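 A percent growth of 40 corresponds to 60% growth inhibition; 0 means no net growth; -100 means all cells died. Active threshold: below 10.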 Calls of active or inactive are those of the source.", "data": [{"test_system": "HL-60(TB) leukemia", "assay": "NCI-60 one-dose screen, 48 h (100 = growth as untreated, 0 = no growth, -100 = all killed)", "details": "10 µM unless noted", "values": [{"smiles": "CN(CCF)c1ccc(/C=C/C(=O)c2ccc(N)cc2O)cc1", "growth": "58% (inactive)"}, {"smiles": "Cn1cc(-c2cc(N)n3nc(-c4c[nH]c5ccc(F)cc45)cc3n2)c2cccnc21", "growth": "-54% (active)"}, {"smiles": "COC(=O)C(Cc1ccc(O)c(O)c1)NC(=O)C(CSC/C=C(\\C)CCCC(C)CCCC(C)CCCC(C)C)NC(C)=O", "note": "(stereo not given)", "growth": "-22.9% (active)"}, {"smiles": "CCN(CC)c1ccc(/C=N/Nc2nc(-c3ccc(C)cc3)cs2)c(O)c1", "growth": "70% (inactive)"}, {"smiles": "COc1ccc2[nH]c(O)c(N=Nc3nc(-c4ccccc4)cs3)c2c1", "growth": "71.6% (inactive)"}]}]}
